# Results published in article PMC12040169 (PLOS Biology, 2025).
# System: T1, CTL2-GFP (C. trachomatis L2/434/Bu, GFP-expressing)
# T1 construct: L2/434/Bu, GFP-expressing
# Design: species or system HeLa; Intracellular C. trachomatis growth in HeLa cells, bulk GFP fluorescence relative to DMSO
# Details: bulk GFP, single well; 28.5 h, 10 µM; inhibitor
# Protocol: MICs were calculated as described above.
row,SMILES,% of control remaining [%]
1,O=C(c1cccc(S(=O)(=O)F)c1)N1CCCCC1 [CBK074224],100.074
2,S=P(Oc1ccccc1)(Oc1ccccc1)Oc1ccccc1 [CBK260987],100
3,CCOC(=O)CC(C)(O)P(=O)(OC)OC (stereo not drawn) [CBK261287],100
